Hits are enriched below; roughly 2.8% of the tested compounds scored in any of these assays.
HTRA1 inhibitor = blocks human HTRA1 serine peptidase; 340,000 compounds, 0.5% hits; inhibition, % at 5.96 µM; Q92743; recombinant HTRA1, FP-rhodamine activity-based probe, fluorescence polarization; in the data active = inhibition above about 36%;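 also: 0% = enzyme with DMSO and 100% = wells lacking enzyme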
Target sequence (Q92743 whole entry, looked up): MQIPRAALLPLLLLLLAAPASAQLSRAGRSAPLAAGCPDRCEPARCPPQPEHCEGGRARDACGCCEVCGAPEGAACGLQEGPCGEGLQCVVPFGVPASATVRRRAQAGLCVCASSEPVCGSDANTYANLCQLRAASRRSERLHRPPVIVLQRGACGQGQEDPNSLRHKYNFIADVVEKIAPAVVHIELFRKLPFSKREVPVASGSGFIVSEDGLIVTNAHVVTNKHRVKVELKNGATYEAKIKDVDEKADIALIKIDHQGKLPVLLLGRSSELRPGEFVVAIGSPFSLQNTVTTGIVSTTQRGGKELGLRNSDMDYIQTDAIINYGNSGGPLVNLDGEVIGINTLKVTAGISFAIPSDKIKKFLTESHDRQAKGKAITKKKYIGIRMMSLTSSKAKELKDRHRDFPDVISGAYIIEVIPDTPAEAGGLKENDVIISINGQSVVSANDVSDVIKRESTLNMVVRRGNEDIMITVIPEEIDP
DAGLB inh = diacylglycerol lipase beta (human) inhibition. 340,000 compounds, 0.059% hits. Q8NCG7. HEK293T DAGLB membrane lysate, EnzChek fluorogenic substrate. AID 504411. inhibition, % at 5.17 µM; in the data active = inhibition above about 34%;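 also: 0% = enzyme with vehicle and 100% = wells lacking enzyme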
pPAFAH inh = pPAFAH (human) enzyme inhibition | Q13093 | recombinant pPAFAH, FP-rhodamine probe fluorescence polarization | inhibition, % at 3.39 µM | 330,000 compounds, 1.5% hits;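 active = inhibition above the mean inhibition across the screen plus 3 SD, cut at about 25% in these data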;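 also: inhibitors block binding of the rhodamine activity-based probe so polarization drops; 0% = enzyme with DMSO and 100% = wells lacking pPAFAH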
PAFAH2 inh = inhibitors of human PAFAH2; recombinant PAFAH2, FP-rhodamine activity probe, fluorescence polarization; inhibition, % at 3.39 µM; 340,000 compounds, 0.99% hits; AID 492956;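 active = inhibition above the mean over all tested compounds plus 3 SD, cut at about 30% in these data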;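 also: inhibitors block probe labeling of enzyme so polarization drops; 0% = enzyme with DMSO and 100% = wells lacking PAFAH2 protein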
PAFAH1B2 FP inh = inhibitors of human PAFAH1B2 | P68402 | recombinant PAFAH1B2, FP-rhodamine activity probe, fluorescence polarization | inhibition, % at 3.39 µM | 340,000 compounds, 1.2% hits;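 active = inhibition above the mean of all tested compounds plus 3 SD, cut at about 24% in these data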;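 also: 0% = enzyme with DMSO and 100% = wells lacking PAFAH1B2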
PAFAH1B3 FP inh = PAFAH1B3 (human) inhibition. Q15102. recombinant PAFAH1B3, FP-rhodamine probe, fluorescence polarization. inhibition, % at 3.39 µM. 340,000 compounds, 0.28% hits;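 active = inhibition above the screen-wide average of all tested compounds plus 3 SD, cut at about 25% in these data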;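 also: 0% = enzyme with DMSO only and 100% = wells lacking PAFAH1B3 protein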
An asterisk follows results filed as active; x = not tested or not shown.

SMILES	HTRA1 inhibitor	DAGLB inh	pPAFAH inh	PAFAH2 inh	PAFAH1B2 FP inh	PAFAH1B3 FP inh
CC(C)(C)OC(=O)NCCCCC1=CC2=CC(=O)C(C)(OC(=O)c3cnc4ccccc4n3)C(=O)C2=CO1 (stereo not drawn)	x	x	41.6*	x	x	x
COc1ccc(OC)c(Nc2nc(-c3sc(NC(=O)C(C)(C)C)nc3C)cs2)c1	35.1	-0.4	30.5*	15.0	3.4	5.5
O=C(COC(=O)/C=C/C(=O)OCC(=O)Nc1ccccc1F)Nc1ccccc1F	-1.4	2.5	2.3	4.8	2.5	-2.1
N#CCSc1nc(Nc2ccc3c(c2)OCO3)c2ccccc2n1	-12.8	-0.9	26.0*	5.5	7.6	9.1
O=C(CN1C(=O)N/C(=C\c2ccccc2OCc2ccc(C(=O)O)cc2)C1=O)Nc1ccccc1F	-37.0	2.2	7.0	-6.4	4.3	-5.2
COC(=O)c1cc(C)sc1NC(=O)CN1CCN(C(=O)C2CCCO2)CC1 (stereo not drawn)	3.2	-0.6	6.7	8.3	-0.1	-2.6
Cc1ccccc1C(=O)N1CCN(c2ccc(NC(=O)CSc3ccc(Cl)cc3)cc2)CC1	-2.5	1.7	17.8	-1.2	31.5*	4.3
CCCC[C@@H]1C=C(C(=O)O)[C@H](c2ccc(Cl)cc2)N1S(=O)(=O)c1ccc(C)cc1	-11.4	5.0	-1.0	8.7	28.5*	4.6
COc1cc(CCc2ccccc2)c(C(=O)O)c(O)c1CC=C(C)C	-80.5	20.2	x	18.6	5.9	1.8
O=C(Cc1ccccc1F)Nc1ccc(SC(F)F)cc1	-11.7	-3.4	8.0	1.3	4.7	-3.2
CSc1nc2ccc(NS(=O)(=O)c3ccc4c(c3)OCCO4)cc2s1	-15.5	0.1	30.4*	-1.2	0.0	4.3
COc1cc(-c2cc(=O)c3c(O)c(OC)c(OC)c(O)c3o2)ccc1O	33.8	0.5	26.4*	7.2	6.2	25.5
COC/C=C/C1=CC2=CC(=O)C(C)(O)C(=O)C2=CO1 (stereo not drawn)	x	x	48.1*	x	x	x
Cc1ccc(O)c(CNc2cccc3cccnc23)c1	22.1	1.8	12.6	3.6	2.7	7.2
O=C(OCC(=O)c1ccc(Cl)s1)c1cnccn1	1.0	4.6	26.1*	7.6	3.2	2.3
CCOC(=O)c1c(NC(=O)CSc2nnc(C)s2)sc2c1CCC(CC)C2 (stereo not drawn)	0.7	-10.9	26.1*	-10.6	-1.3	-17.5
O=C1NC(=O)/C(=C\c2ccccc2Oc2ccc(F)c(F)c2)S1	-21.7	14.9	8.2	-4.4	25.8*	-11.3
O=C(O)CSc1cc(NS(=O)(=O)c2cccc([N+](=O)[O-])c2)c2ccccc2c1O	21.6	-10.1	x	27.7	27.6*	49.3*
O=C(OCCCOC(=O)c1ccc(Br)o1)c1ccc(Br)o1	-11.0	-10.6	-7.0	1.2	11.8	5.3
CC1CCN(C(=S)Nc2ccc3nc4n(c(=O)c3c2)CCCCC4)CC1	0.1	-1.1	6.5	-6.3	24.3*	6.0
CCc1ccc(S(=O)(=O)NCCc2csc(-c3ccccc3)n2)s1	-23.1	-6.7	14.4	-3.8	39.0*	-1.6
O=C(NCCCc1ccc(F)cc1)C1CCC(=O)N(CC2CCCCC2)C1 (stereo not drawn)	-5.0	-0.1	-2.7	-5.8	-0.7	6.5
COc1ccc(Nc2nc(Nc3ccc(OC)cc3)nc(SC3=NCCS3)n2)cc1	-19.8	-2.0	34.2*	5.9	0.8	7.4
CCCN1C(=O)C2(SC(NC(C)=O)=NN2C(C)=O)c2cc(C)ccc21 (stereo not drawn)	3.0	2.3	5.3	2.7	3.4	3.4
Cc1ccc(S(=O)(=O)NNC(=O)Nc2ccc(C)c(C)c2)c(C)c1	-4.8	-3.2	8.0	-0.9	8.5	1.5
SMILES	HTRA1 inhibitor	DAGLB inh	pPAFAH inh	PAFAH2 inh	PAFAH1B2 FP inh	PAFAH1B3 FP inh
CCOCC(=O)Nc1cccc(OC)c1	-6.1	-0.7	3.3	-0.6	3.6	1.9
Cc1cc(=O)n2nc(N3CCCC(C(=O)NCc4cccc(Br)c4)C3)sc2n1 (stereo not drawn)	-0.2	-1.6	4.5	-11.5	-0.2	8.8
O=C(O)CC/C(=C\c1ccc2c(c1)OCO2)c1nc2ccccc2s1	-2.0	-1.4	3.4	6.0	2.0	2.8
CCCCCC(=O)Nc1ccc(S(=O)(=O)Nc2nccc(C)n2)cc1	-6.3	-1.4	0.5	2.0	9.8	9.0
COc1ccccc1Nc1nc(-c2sc(N)nc2C)cs1	14.8	3.7	26.5*	13.2	6.9	16.1
CC(C)[C@H](Nc1ccc(C(F)(F)F)cc1[N+](=O)[O-])C(=O)O	2.0	4.8	-1.1	3.1	1.2	5.2
COc1ccc(-c2nnnn2-c2ccc(F)cc2F)cc1	-4.1	-2.1	-2.3	-9.9	-0.1	2.0
C[C@H]1CCC[C@]2(C)C[C@H]3OC(=O)C(CN4CCCCCC4)[C@H]3C=C12 (stereo partly drawn)	-1.2	-5.0	7.0	18.9	30.4*	1.6
c1cnc2ccc3ncccc3c2c1	6.3	-1.3	-4.2	-2.0	6.8	7.6
O=C(COC(=O)C1CCC1)Nc1cc(S(=O)(=O)N2CCOCC2)ccc1Cl	-1.8	-2.8	x	x	x	x
Cc1nnc(-c2ccc(Oc3ccc(Br)cc3)c([N+](=O)[O-])c2)o1	2.6	-13.7	16.2	-2.5	8.1	-14.2
Cn1c2ccccc2c2nnc(N/N=C/c3ccc(O)cc3)nc21	x	x	1.4	x	x	x
O=C(NCc1ccco1)c1cccc(S(=O)(=O)N2CCCC2)c1	1.7	-1.5	x	4.8	-1.1	16.0
Cc1ccc(NS(=O)(=O)c2ccc(NC(=O)c3ccccc3C(=O)O)cc2)cc1C	x	x	25.7*	x	x	x
CCN(CC)c1ccc(NC(=O)COC(=O)c2ccc3ccccc3n2)cc1	-3.2	-2.6	25.5*	-3.9	-5.0	7.1
CC(C)(C)NC(=O)COC(=O)/C=C/c1ccccc1[N+](=O)[O-]	3.6	-1.7	32.1*	28.5	0.1	4.7
CCc1ccc(-n2cccc2/C=C2/C(=N)N3C(=NC2=O)SN=C3S(C)(=O)=O)cc1	-66.2	13.2	-1.9	-13.6	1.9	-9.0
O=C1C(=O)N(CNc2ccccn2)c2ccccc21	7.7	-1.0	28.6*	8.7	2.2	3.7
CC(C)(C)C(=O)NC(=S)Nc1cc(C(F)(F)F)ccc1N1CCOCC1	-12.8	-7.5	32.9*	4.4	6.8	12.7
